Results published in article PMC5700166.

Each sequence was assayed against T1, GST-Ap-NF-kB RHD (Exaiptasia pallida (Aiptasia), UniProt A0A913YAJ5 2-422) (assay: protein-binding microarray (PBM); PBM: ~300 nM protein, 6 mM HEPES pH 7.8, 80 mM KCl, 0.5 mM EDTA, 0.5 mM EGTA, 6% glycerol, 35 ng/ul poly-dIdC, 1% milk, 1 h, room temperature; Ap Aiptasia and Nv Nematostella (sea anemones) / Co Capsaspora / Aq Amphimedon (sponge) / Dm Drosophila / Hu human; RHD is the Rel homology domain; high values mean tight binding). Settings: dsDNA, one strand shown.
T1 sequence: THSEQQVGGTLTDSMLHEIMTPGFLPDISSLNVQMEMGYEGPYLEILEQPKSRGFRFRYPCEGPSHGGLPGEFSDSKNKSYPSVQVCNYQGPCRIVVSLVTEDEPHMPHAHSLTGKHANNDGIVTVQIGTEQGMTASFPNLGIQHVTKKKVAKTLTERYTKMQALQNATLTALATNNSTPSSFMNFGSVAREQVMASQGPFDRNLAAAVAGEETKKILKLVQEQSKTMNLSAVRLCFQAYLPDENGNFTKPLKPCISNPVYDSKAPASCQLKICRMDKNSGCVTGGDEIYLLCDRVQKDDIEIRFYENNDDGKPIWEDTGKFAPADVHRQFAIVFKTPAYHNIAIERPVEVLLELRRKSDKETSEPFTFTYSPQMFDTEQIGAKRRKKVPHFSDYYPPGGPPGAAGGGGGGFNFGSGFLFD

Sequence | binding signal [z-score]
CCGATTAACATCAGCCCCCCGTCTGATGTTAATCGGGTCTTGATTCGCTTGACGCTGCTG | 3.16
CCGATTAACATCAAACAGGGAAATGATGTTAATCGGGTCTTGATTCGCTTGACGCTGCTG | 2.71
CCGATTAACATCAATAAAGTCCCTGATGTTAATCGGGTCTTGATTCGCTTGACGCTGCTG | 5.45
CCGATTAACATCAGGGAATTAGATGATGTTAATCGGGTCTTGATTCGCTTGACGCTGCTG | 1.83
CCGATTAACATCAAGCCCCCCCATGATGTTAATCGGGTCTTGATTCGCTTGACGCTGCTG | 4.83
CCGATTAACATCAGGAAAGTACCTGATGTTAATCGGGTCTTGATTCGCTTGACGCTGCTG | 3.4
CCGATTAACATCAACTTTCCCAGTGATGTTAATCGGGTCTTGATTCGCTTGACGCTGCTG | 1.05
CCGATTAACATCAGAGTTTCCCATGATGTTAATCGGGTCTTGATTCGCTTGACGCTGCTG | 3.08
CCGATTAACATCAGTATTCCCCATGATGTTAATCGGGTCTTGATTCGCTTGACGCTGCTG | 6.37
CCGATTAACATCAACGGGAACTCTGATGTTAATCGGGTCTTGATTCGCTTGACGCTGCTG | 2.34
CCGATTAACATCACCATTTTCCCTGATGTTAATCGGGTCTTGATTCGCTTGACGCTGCTG | 3.46
CCGATTAACATCACATACCCCCCTGATGTTAATCGGGTCTTGATTCGCTTGACGCTGCTG | 4.69
CCGATTAACATCACCGTTTTCCCTGATGTTAATCGGGTCTTGATTCGCTTGACGCTGCTG | 3.62
CCGATTAACATCACCGCTTCCCTTGATGTTAATCGGGTCTTGATTCGCTTGACGCTGCTG | 1.62
CCGATTAACATCATGGGGACGACTGATGTTAATCGGGTCTTGATTCGCTTGACGCTGCTG | 3.56
CCGATTAACATCAGGGGAGTGTATGATGTTAATCGGGTCTTGATTCGCTTGACGCTGCTG | 3.6
CCGATTAACATCAAACTTTTCCCTGATGTTAATCGGGTCTTGATTCGCTTGACGCTGCTG | 3.37
CCGATTAACATCAGGGAAAAACCTGATGTTAATCGGGTCTTGATTCGCTTGACGCTGCTG | 5.74
CCGATTAACATCACGAAATTCCCTGATGTTAATCGGGTCTTGATTCGCTTGACGCTGCTG | 4.84
CCGATTAACATCAGGTAATTACCTGATGTTAATCGGGTCTTGATTCGCTTGACGCTGCTG | 2.06

Sequence | binding signal [z-score]
CCGATTAACATCATGGTGGGAAATGATGTTAATCGGGTCTTGATTCGCTTGACGCTGCTG | 1.25
CCGATTAACATCAGGGAAGGACCTGATGTTAATCGGGTCTTGATTCGCTTGACGCTGCTG | 1.78
CCGATTAACATCAGGGGAAGAAATGATGTTAATCGGGTCTTGATTCGCTTGACGCTGCTG | 4.46
CCGATTAACATCAAAAAACTACCTGATGTTAATCGGGTCTTGATTCGCTTGACGCTGCTG | 2.29
CCGATTAACATCAGACATTCCCATGATGTTAATCGGGTCTTGATTCGCTTGACGCTGCTG | 1.46
CCGATTAACATCAAAAATTCCCATGATGTTAATCGGGTCTTGATTCGCTTGACGCTGCTG | 5.04
CCGATTAACATCAGGGAATCAGATGATGTTAATCGGGTCTTGATTCGCTTGACGCTGCTG | 1.26
CCGATTAACATCAATTTTTTCCCTGATGTTAATCGGGTCTTGATTCGCTTGACGCTGCTG | 3.79
CCGATTAACATCACCCCCACCCCTGATGTTAATCGGGTCTTGATTCGCTTGACGCTGCTG | 3.49
CCGATTAACATCAAATAATTCCCTGATGTTAATCGGGTCTTGATTCGCTTGACGCTGCTG | 4.23
CCGATTAACATCAGGGAAAAGAATGATGTTAATCGGGTCTTGATTCGCTTGACGCTGCTG | 2.43
CCGATTAACATCACGGTAATCCCTGATGTTAATCGGGTCTTGATTCGCTTGACGCTGCTG | 4.31
CCGATTAACATCAGGGAATACACTGATGTTAATCGGGTCTTGATTCGCTTGACGCTGCTG | 2.66
CCGATTAACATCATGGGAAGGTTTGATGTTAATCGGGTCTTGATTCGCTTGACGCTGCTG | 1.34
CCGATTAACATCAAAAAATTACCTGATGTTAATCGGGTCTTGATTCGCTTGACGCTGCTG | 2.19
CCGATTAACATCACCTATTCCCCTGATGTTAATCGGGTCTTGATTCGCTTGACGCTGCTG | 5.73
CCGATTAACATCAACTCGGGAAATGATGTTAATCGGGTCTTGATTCGCTTGACGCTGCTG | 1.08
CCGATTAACATCAACCAATCCCCTGATGTTAATCGGGTCTTGATTCGCTTGACGCTGCTG | 5.19
CCGATTAACATCAAAGATTTCCCTGATGTTAATCGGGTCTTGATTCGCTTGACGCTGCTG | 4.23
